# AmpC inh no detg = blocks E. coli AmpC beta-lactamase in detergent-free assay; AID 485341; P00811; 330,000 tested, 0.52% active; AmpC nitrocefin hydrolysis, absorbance 480 nm, 0.0001% Triton; Potency, µM (highest dose often 57.1 µM), hits mostly inhibitors; further: nearly all actives have a fitted effect of over 20% in size
# Target sequence (P00811 whole entry, looked up): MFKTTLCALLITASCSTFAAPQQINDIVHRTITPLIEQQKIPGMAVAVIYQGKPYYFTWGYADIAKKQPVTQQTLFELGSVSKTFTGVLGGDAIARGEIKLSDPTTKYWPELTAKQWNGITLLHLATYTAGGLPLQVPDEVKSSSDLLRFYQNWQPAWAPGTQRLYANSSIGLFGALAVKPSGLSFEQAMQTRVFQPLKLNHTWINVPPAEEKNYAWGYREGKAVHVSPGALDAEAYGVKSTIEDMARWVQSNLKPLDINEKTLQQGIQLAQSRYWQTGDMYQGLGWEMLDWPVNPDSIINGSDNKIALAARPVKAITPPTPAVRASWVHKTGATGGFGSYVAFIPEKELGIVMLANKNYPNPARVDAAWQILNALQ
#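 AmpC (5.3 nM in the dispensed reagent) in 20 mM phosphate pH 7.0 with 0.01% (detergent screen) or 0.0001% Triton X-100 was preincubated with compounds for 15 min at room temperature. Nitrocefin was then added from an 800 uM solution, and hydrolysis was followed at 480 nm.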
# RE007 growth inh = less growth of the S. pombe RE007 Vpr strain; S. pombe RE007 Vpr strain, BacTiter-Glo ATP luminescence, 24 h; Potency, µM (highest dose often 92.2 µM), hits mostly inhibitors; 360,000 tested, 0.21% active; active means well fitted falling curve with a large enough effect; inconclusive means small, poorly fitted or top-dose-only effect; inactive means no such curve, though single readings can be large or run the other way; further: nearly all actives have a fitted effect of over 50% in size
#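 Fission yeast RE007 carrying one integrated HIV-1 vpr copy, seeded at OD 0.01 in PMG+AL medium with 23 nL pinned compound. Grown 24 h at 30 degrees; viability read by BacTiter-Glo luminescence after 5 min.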
# Sm TGR block = blocks Schistosoma mansoni thioredoxin glutathione reductase | Q962Y6 | purified TGR, DTNB reduction, TNB absorbance 405 nm | Potency, µM (series often up to 114 µM), most hits filed as inhibitors | 360,000 tested, 3% active | AID 485364; further: nearly all actives have a fitted effect of over 60% in size
#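 First, TGR (20 nM dispensed) and NADPH were mixed with compound. Second, a 15 min room-temperature incubation followed. Third, further NADPH and then DTNB were added to start the reaction. Finally, TNB absorbance was monitored kinetically.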
# AmpC inh detg = AmpC beta-lactamase inhibition with detergent present; P00811; AmpC hydrolysis of nitrocefin, absorbance 480 nm, 0.01% Triton; Potency, µM (highest dose often 114 µM), usual class: inhibitors; 370,000 tested, 0.041% active; further: nearly all actives have a fitted effect of over 25% in size
#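 AmpC (5.3 nM in the dispensed reagent) in 20 mM phosphate pH 7.0 with 0.01% (detergent screen) or 0.0001% Triton X-100 was preincubated with compounds for 15 min at room temperature. Nitrocefin was then added from an 800 uM solution, and hydrolysis was followed at 480 nm.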
# Giardia FBPA inh = blocks Giardia fructose-bisphosphate aldolase activity. A8B2U2. AID 2451. Potency, µM (series often up to 59.6 µM), usual class: inhibitors. purified Giardia FBPA. 290,000 tested, 0.71% active; further: nearly all actives have a fitted effect of over 55% in size
# Target sequence (A8B2U2 whole entry, looked up): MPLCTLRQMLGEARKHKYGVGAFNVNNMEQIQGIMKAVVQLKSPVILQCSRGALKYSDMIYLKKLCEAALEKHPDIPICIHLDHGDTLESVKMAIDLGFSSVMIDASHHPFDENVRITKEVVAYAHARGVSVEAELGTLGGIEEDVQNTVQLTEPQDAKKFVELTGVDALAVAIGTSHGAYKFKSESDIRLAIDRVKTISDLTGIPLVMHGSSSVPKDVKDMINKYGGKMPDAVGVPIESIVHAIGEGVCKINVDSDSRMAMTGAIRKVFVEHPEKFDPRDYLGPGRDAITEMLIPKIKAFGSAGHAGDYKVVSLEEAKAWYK
#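 40 nM FBPA preincubated 10 min at RT with compound (up to 57.5 uM final), then substrate plus GAPDH/TPI/NAD/arsenate coupling and diaphorase/resazurin added. Fluorescence read after 20 min at RT, 525/598 nm.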
# Hits are given with their value; . = inactive; ? = inconclusive; / = no result given; [ ] = another dose, or the depositor's remark. In the library only some 3.4% were active in any assay of this set; here they are far more common. Unless noted, the call rests on the fitted dose curve; in most records, active means well fitted curve in the direction sought with a large enough effect; inconclusive means small, poorly fitted or top-dose-only effect, or another doubt; inactive means no such curve, though single readings can be large; an effect the other way counts as inactive or inconclusive.
SMILES,AmpC inh no detg,RE007 growth inh,Sm TGR block,AmpC inh detg,Giardia FBPA inh
CC(C)CCNC(=O)c1cccc(S(=O)(=O)N2CCc3ccccc32)c1,.,.,.,.,.
COc1ccc(/C=C2/CCCC(C(=O)C(F)(F)F)=C2O)cc1OC,.,.,?,.,.
CC(C)OCCCNC(=S)Nc1ccc(S(N)(=O)=O)cc1,.,.,.,.,14µM
O=c1c(Cc2ccc(Cl)cc2Cl)c(O)ccn1Cc1ccncc1,.[2.29 µM],.,.,.,.
Cc1ccc(C)c(OCC(=O)N2CCN(Cc3ccc4c(c3)OCO4)CC2)c1,.,.,56µM,.,.
Nc1ncc([N+](=O)[O-])cc1Br,.,.,.,.,.
CCOC(=O)C1CCN(C(=O)CCS(=O)(=O)Cc2ccccc2)CC1,.,.,45µM,.,.
Cc1ccccc1C(=O)Nc1nnc(-c2ccc(F)cc2)o1,.,.,.,?,.
NS(=O)(=O)c1ccc(NC(=O)COC(=O)c2ccc([N+](=O)[O-])s2)cc1,.,.,25µM,.,.
O=C(NC(=S)Nc1cccc(F)c1)c1cccc([N+](=O)[O-])c1,.,/,20µM,.,?
CCc1cc2c(=O)n(Cc3ccco3)c(SCC(=O)N(C)C3CCS(=O)(=O)C3)nc2s1 (stereo not given),.,.,32µM,.,.
Cc1cccc(C)c1N(CC(=O)Nc1cc(Cl)ccc1Oc1ccccc1)S(C)(=O)=O,0.159µM,.,.,?,.
Cc1csc(N/N=C/c2ccc(O)c([N+](=O)[O-])c2)n1,.,.,10µM,.,?
N#CC(C#N)=C1C=CC=CN1/C(=C\c1ccccc1Cl)C(=O)c1ccccc1,.,.,0.28µM,.,?
Cc1ccc(-c2csc(NC(=S)NC(=O)/C=C/c3ccco3)n2)cc1,4µM,.,.,.,/
Cc1ccc(S(=O)(=O)NCc2ccccc2Br)cc1,/,.,/,/,/
CC(C)C1Nc2c(O)cc(Cl)c([N+](=O)[O-])c2C2C=CCC21 (stereo not given),.,?,7.1µM,.,.
O=C1NC(c2ccccc2)Nc2c1sc(=S)n2-c1ccccc1 (stereo not given),.,.,.,.,.
Cc1ccc(S(=O)(=O)c2nnn3c2nc(NCCc2ccccc2)c2sccc23)cc1,/,/,.,.,/
O=C1NCCN(Cc2c(F)cccc2Cl)C1CC(=O)N1CCCCO1 (stereo not given),.,.,.,.,.
COc1cccc(-c2nc(CS(=O)(=O)CC(=O)Nc3cccc(C)c3C)c(C)o2)c1,45µM,.,?,?,.
Fc1ccc(/C=C2\CCCC3=C2NC(=S)NC3c2ccc(F)cc2)cc1 (stereo not given),14µM,/,?,.,.
N#Cc1c(NC(=O)/C=C/C(=O)O)sc2c1CCN(Cc1ccccc1)C2,.,.,25.1µM,.,.
COc1ccc(NC(=S)NC(NC(=O)c2cccc(C)c2)C(Cl)(Cl)Cl)c([N+](=O)[O-])c1 (stereo not given),4µM,.,.,.,.
O=C(NCc1ccco1)c1sc2ccccc2c1Cl,.,?,?,.,.
SMILES,AmpC inh no detg,RE007 growth inh,Sm TGR block,AmpC inh detg,Giardia FBPA inh
O=C1C=CC(=Nc2ccc3c(c2)Cc2ccccc2-3)O1,/,28µM,/,/,/
[O-][n+]1ccccc1SC/C=C/c1ccccc1,.,.,.,.,.
CCOc1cc2[nH]c(=O)n(CCCC(=O)N3CCN(c4cccc(Cl)c4)CC3)c(=O)c2cc1OCC,/,/,.,?,/
COc1nsnc1NS(=O)(=O)c1ccc(NC(=S)NC(=O)c2ccncc2)cc1,.,.,32µM,.,.
COc1ccc(C(C)=O)cc1COC(=O)CNC(=O)c1ccc(F)cc1,.,.,?,.,.
O=C(Cc1nc2ccccc2s1)c1ccc(O)cc1O,.,/,?,.,.
CC(=O)n1cc(N(C(=O)CCl)c2ccc(Cl)cc2)c2ccccc21,.,?,0.316µM,.,.
Cc1ccc(NC(=O)Cn2c(CCC(=O)O)ccc2-c2cccs2)cc1,.,.,25µM,?,.
O=C1OC2(c3ccccc31)c1cc(I)c(O)c(I)c1Oc1c2cc(I)c(O)c1I,25µM,/,0.89µM,50µM,16µM
Cc1ccc(CN(C(=O)COc2ccc(Br)cc2)c2ccccn2)o1,/,/,.,.,/
O=C(O)Cc1ccc(C(=O)c2ccccc2)s1,.,.,.,.,.
COc1ccc(-n2sc3ccccc3c2=O)cc1,/,.,/,/,/
COc1ccc(NC(=O)C2CC(=O)n3cnnc3S2)cc1 (stereo not given),.,?,0.28µM,.,?
COc1ccc(C(=O)Nc2cccc(/C(C)=N\NC(=O)c3ccoc3C)c2)cc1OC,.,.,.,.,.
C=C1CN(Cc2ccccc2)S(=O)(=O)c2ccccc21,.,.,18µM,.,.
COC(=O)c1ccc(C(=O)NC2CCSc3ccccc32)cc1 (stereo not given),.,.,.,.,.
O=C(/C=C/c1ccc(OCCCF)cc1)NCc1ccc(Cl)c(Cl)c1,.,.,.,.,.
Cc1cc(=O)n(CC(=O)O)c2ccccc12,.,.,.,.,.
CC(C)Cn1c(N)c(C(=O)CSc2ncccn2)c(=O)n(C)c1=O,.,.,.,.,/
Cc1cccc(-n2c(O)c(C)c(=O)[nH]c2=S)c1,.,.,39.8µM,.,.
O=C(NC(=S)Nc1ccc(S(=O)(=O)N2CCCC2)cc1)c1cccs1,.,.,18µM,.,?
OCC[C@H]1C[C@H](O)[C@@H](O)[C@@]2(OCc3ccccc32)O1,.,.,45µM,.,/
CC(/C=C/c1ccco1)=N/NC(=O)CNc1ccccc1C,.,.,35µM,.,.
COc1ccc(C(=O)N2CCC3(CCCN(Cc4ccc(C#N)cc4)C3)CC2)cc1,/,/,/,/,.
COCc1nnc(SCC(=O)NC(C)c2ccccc2)n1-c1ccccc1 (stereo not given),0.398µM,.,.,.,.
COC(=O)C1=C(C)NC(=S)NC1c1ccc(-c2cccc(Cl)c2)o1 (stereo not given),?,.,8.91µM,.,.
Cc1ccc(N/N=C/c2cccnc2)cc1,.,.,?,.,.
CCOC(=O)N/N=C(C)/C=C/c1ccccc1,.,.,.,.,.
COc1ccc(C2C(C(=O)c3ccccc3)N3c4ccccc4C=CC3C2[N+](=O)[O-])cc1 (stereo not given),.,.,40µM,.,.
O=C1NC(=O)N(Cc2ccc(F)cc2)C(=O)/C1=C\c1ccc([N+](=O)[O-])s1,11µM,?,2.2µM,.,.

# Bioassay records deposited in PubChem by National Center for Advancing Translational Sciences (NCATS).
